# Data taken from PubChem BioAssay (Tox21).
# Values joined by “and” are separate entries in the source; they are usually repeats but may differ in a detail not shown here. Equal entries are not always repeated. Results filed as inconclusive are left out. A call without a number means that no potency is given here. More than one record can exist for a structure, and the calls need not agree. Active and inactive are the calls of the source. Unless noted, calls follow the shape of the dose curve; as a rule, active = well fitted curve in the direction sought with a large enough effect in the repeat runs; inconclusive = weak or mixed curves; inactive = no such curve, though single readings can be large; an effect the other way counts as inactive or inconclusive.
# Tests used:
# [1] = qHTS assay for identifying genotoxic compounds that show differential cytotoxicity against isogenic chicken DT40 cell lines with known DNA damage response pathways - wild type cell line (AID 743012); settings: DT40 wild type chicken cells viability, CellTiter-Glo, 40 h; series mostly up to 68.4 µM; also: nearly all actives have a fitted effect of over 60% in size; also: potency is read from the fitted curve at half-maximal effect
# How it was run: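 CellTiter-Glo luminescence readout of viability in wild type DT40 cells after 40 h compound exposure at 37 C/5% CO2; 300 cells/well; reagent incubated 30 min at room temperature before reading.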
# [2] = qHTS assay for identifying genotoxic compounds that show differential cytotoxicity against isogenic chicken DT40 cell lines with known DNA damage response pathways - Rev3 mutant cell line (AID 743014); settings: chicken DT40 Rev3-/- viability, CellTiter-Glo, 40 h; series mostly up to 68.4 µM; also: nearly all actives have a fitted effect of over 55% in size; also: potency is read from the fitted curve at half-maximal effect
# [3] = qHTS assay to identify small molecule antagonists of the androgen receptor (AR) signaling pathway - cell viability counter screen (AID 743033; also: nearly all actives have a fitted effect of over 45% in size); settings: AR-bla HEK293 viability, CellTiter-Glo luminescence, 16 h; series mostly up to 58.5 µM
# [4] = qHTS assay to identify small molecule antagonists of the androgen receptor (AR) signaling pathway using the MDA cell line - cell viability counter screen (AID 743041; also: nearly all actives have a fitted effect of over 45% in size); settings: MDA-kb2 viability, CellTiter-Fluor, 16 h, cells co-treated with R1881 androgen agonist; series mostly up to 70.3 µM
# How it was run: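 qHTS viability read-out; MDA-kb2 AR-luc; R1881-stimulated; 16 h exposure at 37C, 0% CO2; CellTiter-Fluor, 30 min; fluorescence intensity.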
# [5] = target: Androgen receptor (Homo sapiens) (UniProt P10275); test: qHTS assay to identify small molecule antagonists of the androgen receptor (AR) signaling pathway (AID 743035; active = well fitted inhibition curve with a large enough effect in the signal ratio in the repeat runs, not every such curve was filed as active; the % refers to the signal ratio; also: potency is read from the fitted curve at half-maximal effect); settings: HEK293 AR-UAS-bla, R1881-stimulated, beta-lactamase FRET, 16 h; series mostly up to 58.5 µM
# Sequence of Androgen receptor (Homo sapiens) (P10275 whole entry, looked up): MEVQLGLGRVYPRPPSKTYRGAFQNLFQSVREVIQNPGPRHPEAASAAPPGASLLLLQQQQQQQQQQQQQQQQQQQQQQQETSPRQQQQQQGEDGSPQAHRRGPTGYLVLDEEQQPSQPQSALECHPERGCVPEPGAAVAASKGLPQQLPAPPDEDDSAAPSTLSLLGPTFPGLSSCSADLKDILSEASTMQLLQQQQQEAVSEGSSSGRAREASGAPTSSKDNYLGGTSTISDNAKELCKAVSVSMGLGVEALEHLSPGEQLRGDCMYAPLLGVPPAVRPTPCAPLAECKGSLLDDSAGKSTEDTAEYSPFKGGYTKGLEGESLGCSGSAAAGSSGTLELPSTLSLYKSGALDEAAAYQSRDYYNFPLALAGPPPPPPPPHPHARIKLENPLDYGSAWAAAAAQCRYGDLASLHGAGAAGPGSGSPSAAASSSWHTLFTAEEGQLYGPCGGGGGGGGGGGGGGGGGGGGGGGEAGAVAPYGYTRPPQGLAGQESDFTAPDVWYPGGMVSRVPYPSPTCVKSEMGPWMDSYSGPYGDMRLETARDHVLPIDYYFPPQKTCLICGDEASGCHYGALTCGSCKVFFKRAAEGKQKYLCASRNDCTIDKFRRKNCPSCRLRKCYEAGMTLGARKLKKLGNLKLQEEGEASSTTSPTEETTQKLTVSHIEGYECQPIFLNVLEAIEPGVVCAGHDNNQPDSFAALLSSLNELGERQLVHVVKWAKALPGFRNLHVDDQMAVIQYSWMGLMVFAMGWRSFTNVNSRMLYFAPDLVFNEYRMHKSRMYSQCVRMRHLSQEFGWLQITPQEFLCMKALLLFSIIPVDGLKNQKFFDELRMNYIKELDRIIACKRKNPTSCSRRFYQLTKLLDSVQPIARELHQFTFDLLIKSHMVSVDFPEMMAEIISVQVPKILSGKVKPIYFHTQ
# How it was run: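 AR-bla HEK293 reporter cells; 4 h settle at 37C/5% CO2; compound + R1881 agonist, 16 h at 37C; LiveBLAzer B/G FRET substrate 2 h RT; fluorescence intensity read. qHTS format.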
# [6] = target: Androgen receptor (Homo sapiens) (UniProt P10275); test: qHTS assay to identify small molecule agonists of the androgen receptor (AR) signaling pathway using the MDA cell line (AID 743040; also: nearly all actives have a fitted effect of over 20% in size); settings: MDA-kb2 AR-luc cells, MMTV luciferase, 16 h; series mostly up to 70.3 µM
# How it was run: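 Agonist activity is measured as luciferase luminescence in human MDA-kb2 cells whose MMTV reporter responds to both AR and GR. Compounds in DMSO incubate 16 h at 37C, 0% CO2, and ONE-Glo is read after 30 min.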
# [7] = target: Androgen receptor (Homo sapiens) (UniProt P10275); test: qHTS assay to identify small molecule antagonists of the androgen receptor (AR) signaling pathway using the MDA cell line (AID 743042; also: nearly all actives have a fitted effect of over 55% in size); settings: MDA-kb2 AR-luc, MMTV luciferase, R1881 antagonist, 16 h; series mostly up to 70.3 µM
# How it was run: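 MDA-kb2 cells (human breast carcinoma, stably carrying an MMTV-luciferase reporter responsive to AR and GR) were plated at 3,000 cells/well and preincubated 5 hr at 37C, then given compound plus R1881 agonist for 16 h. ONE-Glo luminescence was read.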
# [8] = qHTS assay for identifying genotoxic compounds that show differential cytotoxicity against isogenic chicken DT40 cell lines with known DNA damage response pathways - Rad54/Ku70 mutant cell line (AID 743015); settings: DT40 Rad54/Ku70 mutant viability, CellTiter-Glo, 40 h; series mostly up to 66.8 µM; also: nearly all actives have a fitted effect of over 60% in size; also: potency is read from the fitted curve at half-maximal effect
# [9] = target: Androgen receptor (Homo sapiens) (UniProt P10275); test: qHTS assay to identify small molecule agonists of the androgen receptor (AR) signaling pathway (AID 743036; active = well fitted activation curve with a large enough effect in the signal ratio in the repeat runs, with a control signal flat, not every such curve was filed as active; the % refers to the signal ratio); settings: HEK293 AR-UAS-bla GripTite, beta-lactamase FRET ratio, 16 h; series mostly up to 62.4 µM
# How it was run: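 Screening used 2,000 AR-bla HEK293 cells per well, treated 16 h at 37C with test compounds in DMSO alongside positive and DMSO-only controls; beta-lactamase activity was then read by LiveBLAzer B/G FRET fluorescence after 2 h at room temperature.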
structure (smiles),measurement,setting,value
COc1ccc(OC)c(OC)c1,Potency,[1],inactive
same,Potency,[2],inactive
same,Potency,[3],inactive
same,Potency,[4],inactive
O=C(O)[C@@H]1[C@H]2C[C@H]3c4[nH]c5ccccc5c4CCN3C[C@@H]2CC[C@@H]1O,Potency,[2],inactive
same,Potency,[5],inactive
same,Potency,[6],inactive
same,Potency,[7],inactive
OC(CCN1CCCCC1)(c1ccccc1)C1CCCCC1 (stereo not drawn),Potency,[1],26.6 µM (active)
same,Potency,[2],inactive
same,Potency,[8],inactive
same,Potency,[4],inactive
Cn1c(N)nc2nc[nH]c2c1=O,Potency,[2],inactive
same,Potency,[3],inactive
same,Potency,[4],inactive
CC[C@@H]1C[C@H](N(Cc2cc(C(F)(F)F)cc(C(F)(F)F)c2)C(C)=O)c2cc(C(F)(F)F)ccc2N1C(=O)OC(C)C,Potency,[1],27.3 µM (active)
same,Potency,[3],inactive
NCCCOCCOCCOCCCN,Potency,[1],5.45 µM (active)
same,Potency,[2],10.9 µM (active)
same,Potency,[3],inactive
COc1ccc([C@@H]2Sc3ccccc3N(CCN(C)C)C(=O)[C@@H]2OC(C)=O)cc1,Potency,[3],inactive
C[C@@H](C1=C(CCN(C)C)Cc2ccccc21)c1ccccn1,Potency,[3],inactive
same,Potency,[4],inactive
CC(=O)O[C@H]1C[C@@H]2CC[C@@H]3[C@H](CC[C@@]4(C)[C@H]3C[C@H]([N+]3(C)CCCCC3)[C@@H]4OC(C)=O)[C@@]2(C)C[C@@H]1N1CCCCC1,Potency,[1],inactive
same,Potency,[2],inactive
same,Potency,[3],inactive
same,Potency,[4],inactive
C=CC(=O)OCCOC(=O)CCC(=O)O,Potency,[2],inactive
same,Potency,[3],inactive
CN1CCC(=C2c3ccccc3C=Cc3ccccc32)CC1,Potency,[1],7.5 µM (active)
same,Potency,[2],10.6 µM (active)
same,Potency,[3],inactive
CC[C@H](C)[C@@H](C(=O)O)n1sc2ccccc2c1=O,Potency,[1],inactive
same,Potency,[3],inactive
same,Potency,[4],inactive
CCCCCCc1ccc(N)cc1,Potency,[1],19.3 µM (active)
same,Potency,[2],34.4 µM (active)
same,Potency,[8],43.3 µM (active)
same,Potency,[5],24.5 µM (active)
same,outcome,[9],inactive
same,Potency,[6],inactive
same,Potency,[4],inactive
same,Potency,[7],inactive
CCc1nn(C2CCCCC2)c2cc(C3(C#N)CCC(C(=O)O)CC3)ccc12 (stereo not drawn),Potency,[8],61.1 µM (active)
same,Potency,[4],inactive
O=S(=O)(O)c1ccc(O)c2ncccc12,Potency,[2],inactive
same,Potency,[3],inactive
same,Potency,[4],inactive
N#Cc1c(F)cccc1F,Potency,[1],inactive
same,Potency,[2],inactive
same,Potency,[3],inactive
same,Potency,[4],inactive
O=C(O)Cc1cc(I)c(Oc2ccc(O)c(I)c2)c(I)c1,Potency,[1],inactive
same,Potency,[2],inactive
same,Potency,[8],inactive and 54.5 µM (active)
same,Potency,[4],inactive
COc1ccc2[nH]c(S(=O)Cc3ncc(C)c(OC)c3C)nc2n1 (stereo not drawn),Potency,[1],29.8 µM (active)
same,Potency,[3],inactive
same,Potency,[4],inactive
Cc1occc1S,Potency,[1],54.5 µM (active)
same,Potency,[2],61.1 µM (active)
same,Potency,[3],inactive
same,Potency,[4],inactive
Nc1nc(CC(=O)O)cs1,Potency,[1],inactive
same,Potency,[2],inactive
same,Potency,[3],inactive
same,Potency,[4],inactive
Cc1ccc(C(N)=O)cc1N,Potency,[1],inactive
same,Potency,[2],inactive
same,Potency,[3],inactive
same,Potency,[4],inactive
Cn1c(NCCN(CCO)CCCc2ccc([N+](=O)[O-])cc2)cc(=O)n(C)c1=O,Potency,[1],inactive
same,Potency,[2],inactive
same,Potency,[3],inactive
same,Potency,[4],inactive
CCCCCc1ccc(N)cc1,Potency,[1],inactive
same,Potency,[3],inactive
CCOC(=O)CC(=O)c1cc(F)c(Cl)nc1Cl,Potency,[2],inactive
same,Potency,[8],inactive
same,Potency,[3],inactive
CC1(C)CCC(C)(C)c2cc(NC(=O)c3ccc(C(=O)O)cc3)ccc21,Potency,[1],26.6 µM (active)
same,Potency,[8],23.7 µM (active)
same,Potency,[3],inactive
CC(C)(C)C1CCCCC1O (stereo not drawn),Potency,[2],inactive
same,Potency,[8],inactive
same,Potency,[3],inactive
CC(C)CCCC(C)CCO (stereo not drawn),Potency,[5],inactive
same,outcome,[9],inactive
same,Potency,[6],inactive
same,Potency,[4],inactive
same,Potency,[7],inactive
C1=Cc2ccccc2C1,Potency,[1],inactive
same,Potency,[2],inactive
same,Potency,[3],inactive
same,Potency,[4],inactive
C#CCOC(=O)[C@@H](C)Oc1ccc(Oc2ncc(Cl)cc2F)cc1,Potency,[2],inactive
same,Potency,[3],inactive
same,Potency,[4],inactive
CC(C)NCC(O)COc1ccc(CC(N)=O)cc1 (stereo not drawn),Potency,[1],inactive
same,Potency,[2],inactive
same,Potency,[8],inactive
same,Potency,[4],inactive
O=C(Nc1ccccc1)OCC(CN1CCCCC1)OC(=O)Nc1ccccc1 (stereo not drawn),Potency,[1],inactive
same,Potency,[2],inactive
same,Potency,[3],inactive
same,Potency,[4],inactive
CCCCCCCCCC(=O)OCC,Potency,[1],inactive
same,Potency,[2],inactive
same,Potency,[8],inactive
same,Potency,[4],inactive
COC(=O)CSc1cc(N=c2sc(=O)n3n2CCCC3)c(F)cc1Cl,Potency,[6],inactive
same,Potency,[7],inactive
CNCC[C@@H](Oc1ccccc1C)c1ccccc1,Potency,[1],16.8 µM (active)
same,Potency,[3],inactive
same,Potency,[5],inactive
same,outcome,[9],inactive
same,Potency,[6],inactive
same,Potency,[4],inactive
Nc1cnn([C@@H]2O[C@H](CO)[C@@H](O)[C@H]2O)c(=O)n1,Potency,[1],27.3 µM (active)
same,Potency,[8],6.12 µM (active)
same,Potency,[3],inactive
same,Potency,[4],inactive
CCCC(C)C,Potency,[1],inactive
same,Potency,[2],inactive
same,Potency,[8],inactive
same,Potency,[4],inactive
CCOc1nc2cccc(C(=O)O)c2n1Cc1ccc(-c2ccccc2-c2nn[nH]n2)cc1,Potency,[2],inactive
same,Potency,[8],29.8 µM (active)
same,Potency,[5],inactive
same,outcome,[9],inactive
same,Potency,[6],inactive
same,Potency,[4],inactive
same,Potency,[7],inactive
